A short description of assay [1]: TOX21_p53_BLA_p3_viability: Viability Assessment in the Tox21 HCT-116 p53 Agonism Beta-lactamase Assay, Phase 3 (AID 2283593).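 Note: cells exposed to compound for 16 h before reading.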 Put shortly: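 Cellular ATP was quantified by CellTiter-Glo luminescence, read after 30 min at room temperature. Beforehand, HCT116 cells (4000/well) received compound 5 h post-seeding, 217-fold diluted from DMSO, then incubated 16 h at 37C.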

In assay [2] the target is Cellular tumor antigen p53 (Homo sapiens) (UniProt P04637). Briefly: TOX21_p53_BLA_p3_ratio: Tox21 HCT-116 p53 Agonism Beta-lactamase Assay, Ratio, Phase 3 (AID 2283596). Put shortly: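 Cells were seeded at 4000/well, rested 5 h at 37C, then dosed with DMSO compound solutions (217-fold dilution) for 16 h. CCF4-AM substrate was loaded for 2 h at room temperature, and the 460/530 nm emission ratio was fitted for gain of signal versus DMSO.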
Sequence of Cellular tumor antigen p53 (Homo sapiens) (P04637 whole entry, looked up): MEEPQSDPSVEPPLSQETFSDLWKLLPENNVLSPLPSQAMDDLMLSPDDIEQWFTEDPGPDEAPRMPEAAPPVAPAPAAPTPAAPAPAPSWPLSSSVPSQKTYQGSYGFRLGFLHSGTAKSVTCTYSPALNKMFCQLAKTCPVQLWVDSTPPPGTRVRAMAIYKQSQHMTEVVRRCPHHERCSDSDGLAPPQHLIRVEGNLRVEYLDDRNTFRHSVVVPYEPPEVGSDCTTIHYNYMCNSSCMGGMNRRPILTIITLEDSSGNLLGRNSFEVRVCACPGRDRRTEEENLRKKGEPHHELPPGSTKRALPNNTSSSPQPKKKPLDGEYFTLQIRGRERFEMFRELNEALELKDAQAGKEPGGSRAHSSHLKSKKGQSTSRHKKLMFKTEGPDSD

Assay [3] has the same target. The experiment in a line: TOX21_p53_BLA_p5_ratio: Tox21 HCT-116 p53 Agonism Beta-lactamase Assay, Ratio, Phase 5 (AID 2283599). A digest of the protocol: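 Beta-lactamase reporter ratio (blue 460 nm over green 530 nm, 405 nm excitation) after 2 h CCF4-AM loading, in HCT-116 cells exposed 16 h at 37 C to compounds pinned at 217-fold dilution. Increases relative to DMSO baseline scored.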

The nature of assay [4]: TOX21_p53_BLA_p5_viability: Viability Assessment in the Tox21 HCT-116 p53 Agonism Beta-lactamase Assay, Phase 5 (AID 2283600). Put shortly: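 Luciferase-coupled ATP quantitation of cells treated for 16 h (37C, 5% CO2) with test chemicals delivered in DMSO via a 217-fold dilution; 4000 cells/well; reagent incubated 30 min at room temperature before luminescence reading.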

Assay [5] addresses Cellular tumor antigen p53 (Homo sapiens) (UniProt P04637). The experiment in a line: TOX21_p53_BLA_p4_ratio: Tox21 HCT-116 p53 Agonism Beta-lactamase Assay, Ratio, Phase 4 (AID 2283601). A digest of the protocol: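 Signal is the blue/green (460nm/530nm) ratio of cleaved versus uncleaved CCF4-AM substrate, read after 2 h substrate loading. Cells were HCT116 carrying the p53-responsive beta-lactamase reporter, dosed 16 h at 37C, 5% CO2; CellTiter-Glo measured in parallel.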

A short description of assay [6]: Tanguay_ZF_120hpf_MORT_legacy: (Legacy) Oregon State University Tanguay Lab 120 Hour Post-fertilization zebrafish Assay for Mortality (AID 2283633). Put shortly: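 Dechorionated Tropical 5D wild-type zebrafish embryos, one per well from 6 hpf, were statically exposed at 28C in the dark until 120 hpf (0.64% DMSO final). Mortality was scored as present/absent by brightfield microscopy, fitted positively versus DMSO.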

Assay [7] is described as follows: Tanguay_ZF_120hpf_AXIS_legacy: (Legacy) Oregon State University Tanguay Lab 120 Hour Post-fertilization zebrafish Assay for Body Axis Malformation (AID 2283635). A digest of the protocol: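 Tropical 5D wild-type zebrafish embryos, dechorionated with pronase at 4 hpf, were placed singly in wells at 6 hpf and exposed statically to test chemical (0.64% DMSO final) at 28C until 120 hpf, then scored by brightfield for body axis defects.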

Assay [8] is described as follows: Tanguay_ZF_120hpf_SNOU_legacy: (Legacy) Oregon State University Tanguay Lab 120 Hour Post-fertilization zebrafish Assay for Snout Malformation (AID 2283637). A digest of the protocol: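 Binary snout-malformation call at 120 hpf in wild-type 5D embryos, chorion removed by pronase, under static exposure from 6 hpf at 28C (0.64% DMSO). Embryos dying by 24 or 120 hpf excluded.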

The nature of assay [9]: Tanguay_ZF_120hpf_JAW_legacy: (Legacy) Oregon State University Tanguay Lab 120 Hour Post-fertilization zebrafish Assay for Jaw Malformation (AID 2283638). Put shortly: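 Tropical 5D wild-type embryos, dechorionated with pronase at 4 hpf, were placed singly per well at 6 hpf and statically exposed at 28C until 120 hpf (0.64% DMSO final). Jaw malformation scored as present/absent by brightfield microscopy at 120 hpf, analyzed relative to DMSO.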

A short description of assay [10]: Tanguay_ZF_120hpf_OTIC_legacy: (Legacy) Oregon State University Tanguay Lab 120 Hour Post-fertilization zebrafish Assay for Otic Vesicle Malformation (AID 2283639). Put shortly: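 Brightfield scoring at 120 hpf, binary present/absent; DMSO negative control, 5uM trimethyltin chloride positive control. Static exposure at 28C, final DMSO 0.64% (vol/vol). Dead embryos not scored for malformation.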

Assay [11] is described as follows: Tanguay_ZF_120hpf_PE_legacy: (Legacy) Oregon State University Tanguay Lab 120 Hour Post-fertilization zebrafish Assay for Pericardial Edema (AID 2283640). Put shortly:
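Tropical 5D wild-type zebrafish embryos were exposed statically to 120 hpf at 28C, sealed and foil-covered, in 0.64% DMSO final. Pericardial edema was scored present/absent by brightfield microscopy; dead embryos were not scored.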

A short description of assay [12]: Tanguay_ZF_120hpf_BRAI_legacy: (Legacy) Oregon State University Tanguay Lab 120 Hour Post-fertilization zebrafish Assay for Brain Malformation (AID 2283641). A digest of the protocol: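 Tropical 5D wild-type zebrafish embryos were exposed statically in sealed, foil-covered plates at 28C until 120 hpf, with 0.64% (vol/vol) final DMSO. Brain malformation was scored present/absent by brightfield microscopy, relative to DMSO baseline.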

Assay [13] is described as follows: Tanguay_ZF_120hpf_PFIN_legacy: (Legacy) Oregon State University Tanguay Lab 120 Hour Post-fertilization zebrafish Assay for Pectoral Fin Malformation (AID 2283648).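 Note: each larva judged yes or no for fin defect by brightfield with dead larvae skipped.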 A digest of the protocol: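 Pectoral fin malformation was recorded as a binary endpoint at 120 hpf in wild-type Tropical 5D larvae, which had been dechorionated and exposed statically from 6 hpf at 28C in 0.64% DMSO. Dead embryos were excluded.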

A short description of assay [14]: Tanguay_ZF_120hpf_CFIN_legacy: (Legacy) Oregon State University Tanguay Lab 120 Hour Post-fertilization zebrafish Assay for Caudal Fin Malformation (AID 2283649). Put shortly: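 Tropical 5D wild-type embryos, dechorionated with pronase at 4 hpf, were placed singly in wells at 6 hpf and statically exposed to compound at 28C until 120 hpf (0.64% DMSO). Caudal fin malformation was scored present/absent by brightfield microscopy.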

The nature of assay [15]: Tanguay_ZF_120hpf_PIG_legacy: (Legacy) Oregon State University Tanguay Lab 120 Hour Post-fertilization zebrafish Assay for Pigmentation Malformation (AID 2283650). Put shortly:
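Pigment malformation recorded as a binary call at 120 hpf in zebrafish (Tropical 5D) exposed singly from 6 hpf after pronase dechorionation. Static, sealed, 28C exposure, 0.64% DMSO; mortality excludes scoring; positive-direction fit against DMSO.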

A short description of assay [16]: Tanguay_ZF_120hpf_CIRC_legacy: (Legacy) Oregon State University Tanguay Lab 120 Hour Post-fertilization zebrafish Assay for Circulatory Malformation (AID 2283651). Put shortly: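 Static exposure, 6–120 hpf, 28C, sealed and dark; one dechorionated 5D embryo/well; DMSO 0.64% v/v final. Binary circulation endpoint by brightfield; dead embryos not scored.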
Assay [17] in a line: Tanguay_ZF_120hpf_YSE_legacy: (Legacy) Oregon State University Tanguay Lab 120 Hour Post-fertilization zebrafish Assay for Yolk Sac Edema (AID 2283634). A digest of the protocol:
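Tropical 5D wild-type embryos, dechorionated with pronase at 4 hpf, were exposed singly from 6 hpf to 120 hpf under static, sealed, dark conditions at 28C with 0.64% DMSO final. Yolk sac edema was scored present/absent by brightfield microscopy.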

A short description of assay [18]: Tanguay_ZF_120hpf_EYE_legacy: (Legacy) Oregon State University Tanguay Lab 120 Hour Post-fertilization zebrafish Assay for Eye Malformation (AID 2283636).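 Note: binary presence or absence of eye malformation scored by brightfield in 120 hpf larvae.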 A digest of the protocol:
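Binary brightfield scoring of eye defects at 120 hpf after static exposure from 6 hpf of single pronase-dechorionated wild-type embryos (28C, 0.64% DMSO). Non-mortality endpoints omitted where embryos died; fit vs DMSO.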

Assay [19] can be described thus: Tanguay_ZF_120hpf_SOMI_legacy: (Legacy) Oregon State University Tanguay Lab 120 Hour Post-fertilization zebrafish Assay for Somite Malformation (AID 2283647). A digest of the protocol:
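Tropical 5D wild-type zebrafish embryos, dechorionated with pronase at 4 hpf, were placed singly at 6 hpf and statically exposed until 120 hpf at 28C in 0.64% DMSO. Somite malformation was scored present/absent by brightfield microscopy versus DMSO.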

Assay [20] in a line: TOX21_p53_BLA_p4_viability: Viability Assessment in the Tox21 HCT-116 p53 Agonism Beta-lactamase Assay, Phase 4 (AID 2283597).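 Note: hits lower the luminescence signal meaning cytotoxicity.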 Put shortly: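 Cytotoxicity was inferred from loss of CellTiter-Glo luminescence. HCT116 cells had been dosed with compounds after 5 h plating, incubated 16 h at 37C and 5% CO2, and exposed to the CCF4-AM substrate for 2 h.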

Records with an inconclusive call do not appear. The source made the active and inactive calls. Rule for the calls: active = hit-call score of the fitted dose curve at least 0.9, where 1 is the maximum; inconclusive = response in the unintended direction; inactive = score below 0.9.

As for `c1ccc2ccccc2c1`, the outcome in assay [1], in assay [2], in assay [3], in assay [4], in assay [5] and in assay [6] was inactive. The result in [7], in assay [8], in assay [9], in [10], in assay [11] and in [12] was inactive. In addition, the outcome in [13], in [14], in [15] and in assay [16] was inactive.

In the case of `Cc1occc1C(=O)Nc1ccc(C(=O)N2CCC(F)(F)/C(=C\C(=O)N3CCC(N4CCCCC4)CC3)c3ccccc32)cc1`, the molecule was classed as inactive in [1], in assay [2], in [3], in [4], in assay [6] and in assay [17]. The molecule was classed as inactive in [7], in [18], in [8], in assay [9], in assay [11] and in assay [12]. Further, the result in assay [19], in assay [13], in assay [14] and in assay [15] was inactive.

Turning to `CN1C(=O)CC[C@H]1c1cccnc1`, the molecule was called inactive in assay [1], in [2], in assay [4], in assay [5], in [6] and in assay [7]. The call in [18], in assay [8], in [9], in [12], in assay [13] and in [14] was inactive. Further, the molecule was classed as inactive in [15] and in [16].

As to `O=C(O)c1ccccc1-n1cc(C(=O)O)c(=O)c2cc(Nc3c(F)cc(F)cc3Cl)c(Cl)cc21`, the outcome in assay [5], in assay [6], in assay [17], in assay [18], in [8] and in assay [9] was inactive. For the same molecule, the molecule was classed as inactive in assay [10], in assay [11], in [12], in assay [19], in [13] and in assay [14]. In addition, the call in assay [16] was inactive.

In the case of `COCC(C)OCC(C)OCC(C)O` (configuration not stated), the result in assay [6], in assay [17], in assay [7], in assay [18], in assay [8] and in [9] was inactive. Also, the result in assay [10], in [12], in assay [19], in assay [13], in assay [14] and in [15] was inactive. For the same molecule, the result in assay [16] was inactive.

Consider `CC(C)(O)c1ccc(CNC(=O)c2cccnc2Oc2ccc3nonc3c2)cc1`, for which the outcome in [2], in assay [3], in [5], in assay [6], in [7] and in assay [18] was inactive. Moreover, the molecule was classed as inactive in assay [8], in assay [9], in [10], in assay [11], in [12] and in [13]. In addition, the molecule was called inactive in assay [14] and in [16].

Regarding `Cc1cc(F)ccc1-c1cc(N2CC[C@@H](O)[C@H]2CO)ncc1N(C)C(=O)C(C)(C)c1cc(C(F)(F)F)cc(C(F)(F)F)c1`, the AC50 in assay [1] was 30.7 µM (active); in assay [2], 45.3 µM (active); in [20], 27.3 µM (active); in assay [3], 36 µM (active); in assay [4], 23.7 µM (active); in assay [5], 26.4 µM (active). Further, the call in assay [6], in [7], in assay [18], in assay [9], in assay [10] and in [14] was inactive. For the same molecule, the outcome in assay [15] and in [16] was inactive.

Turning to `CCCC(=O)OCCC(C)C`, the outcome in assay [2], in [20], in [3], in [4], in assay [6] and in assay [17] was inactive. For the same molecule, the result in assay [7], in assay [18], in assay [8], in assay [9], in assay [10] and in assay [11] was inactive. For the same molecule, the result in assay [12], in [13], in assay [15] and in assay [16] was inactive.

As for `CCCCCCCCCCCCO`, the molecule was called inactive in assay [1], in assay [2], in assay [3], in assay [4], in [5] and in [6]. The molecule was classed as inactive in [17], in assay [7], in [18], in assay [8], in [9] and in assay [10]. The molecule was called inactive in assay [11], in assay [12], in assay [13], in [14], in [15] and in assay [16].

In the case of `O=c1ccc2ccccc2o1`, the outcome in assay [2], in assay [20], in assay [3], in assay [4], in assay [5] and in assay [6] was inactive. The outcome in assay [7], in [18], in [8], in assay [9], in [10] and in [12] was inactive. Moreover, the call in [19], in [13], in assay [14], in assay [15] and in [16] was inactive.

On to `CC1(C)NC(=O)N(c2ccc([N+](=O)[O-])c(C(F)(F)F)c2)C1=O`, for which the molecule was called inactive in assay [1], in assay [2], in assay [20], in [3], in [4] and in assay [5]. In addition, the molecule was classed as inactive in [6], in [18], in [9], in [10], in assay [11] and in assay [12]. Besides, the result in [13], in assay [14], in [15] and in assay [16] was inactive.

On to `CCCCCc1ccc(N)cc1`, for which the molecule was classed as inactive in assay [1], in [2], in assay [20], in assay [4], in assay [5] and in assay [6]. Further, the molecule was called inactive in [7], in [8], in assay [10], in assay [11], in assay [12] and in [13]. The call in [14], in assay [15] and in assay [16] was inactive.
